Rows were chosen to be rich in hits. Some 3.1% of all compounds tested hit in one or more screens of this group.
BRCA1 expr act: increases BRCA1 expression | AID 624202 | Potency, µM (series often up to 46.1 µM), actives largely listed as activators | 1.1% of 380,000 active | MCF7-BRCA1-FFLuc reporter, luminescence, 48 h; response scale: scaled: vehicle 0%, 10 µM genistein 100%; further: nearly all actives have a fitted effect of over 80% in size
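Quantitative HTS in MCF7 cells stably reporting BRCA1 expression via firefly luciferase. Compound treatment lasts 48 h at 37 °C in phenol-red free MEM. Activation is expressed relative to genistein at 10 microM and DMSO.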
Nrf2 ARE act: activates Nrf2 signaling. AREc32 ARE-luciferase reporter (MCF7-derived line), luminescence, 24 h. AID 624171. Potency, µM (highest dose often 46.1 µM), actives largely listed as activators. 0.31% of 410,000 active; further: nearly all actives have a fitted effect of over 65% in size
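Cells of the AREc32 ARE-luciferase line are plated in OPTI-MEM containing 5% FBS and left overnight at 37 deg C. Compounds are pinned in, incubation continues 24 hr, and firefly luciferase signal is then measured.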
ELG1 DNA repair: inhibitors of ELG1-dependent DNA repair in HEK293T cells | HEK293T ELG1-luciferase reporter, luminescence, 16 h; DNA damage induced by 5-fluorouridine | Potency, µM (titrated, usually from 46.1 µM), actives largely listed as inhibitors | 2.3% of 330,000 active | AID 504467; further: nearly all actives have a fitted effect of over 55% in size
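Cells (2,000 per well) received 5-fluorouridine plus test compound or DMSO and were incubated 16 hr at 37 °C, 5% CO2. Luciferase activity was read by luminescence 30 min after ONE-Glo addition; signal suppression marked inhibition of damage-induced ELG1 function.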
IL-2 act: IL-2 activation; IL-2 activation reporter assay, cell-based qHTS; stimulated with anti-CD3/CD4/CD28 beads; in transgenic mouse T cells; activation, % (series mostly up to about 46 µM); 0.065% of 360,000 active; in the data active means activation above about 50%; inconclusive means mostly about 30% to 49%
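Unstimulated transgenic mouse T cells preincubated 60 min with compound, then stimulated with anti-CD3/anti-CD4-coated beads plus anti-CD28 for 18 h at 37 degrees C. IL-2 response read as EGFP and DsRed fluorescence by plate cytometry.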
Of the large screens only hits and unclear results are named; the others gave an inactive call. Unless noted, the call rests on the fitted dose curve; in most records, active means well fitted curve in the direction sought with a large enough effect; inconclusive means small, poorly fitted or top-dose-only effect, or another doubt; inactive means no such curve, though single readings can be large; an effect the other way counts as inactive or inconclusive.

Cc1ccc(N2C(=O)CSC23C(=O)N(CC(=O)NCc2ccccc2)c2ccccc23)cc1C (configuration not stated)	none (no result: ELG1 DNA repair, IL-2 act)
O=C(C[n+]1ccccc1Br)c1ccc(F)cc1	none (no result: Nrf2 ARE act, ELG1 DNA repair, IL-2 act)
COc1cc(OC)c(NC(=O)CSc2nccn2C)cc1Cl	none (no result: ELG1 DNA repair, IL-2 act)
CCCCOc1ccc(/C(N)=N/O)cc1	BRCA1 expr act 11µM, ELG1 DNA repair inconclusive
Cc1ccc(-c2nn(-c3ccccc3)cc2C(=O)Nc2ccc(C(=O)O)cc2)cc1	BRCA1 expr act 10µM, ELG1 DNA repair inconclusive
COc1ccc(/C=C2\Sc3ccc(C(=O)N4CCCC4)cc3N(C)C2=O)cc1OC	ELG1 DNA repair inconclusive
O=C(Nc1nnc(-c2ccco2)s1)c1ccccc1	Nrf2 ARE act inconclusive, ELG1 DNA repair inconclusive
COc1ccc(Br)cc1CNC(=O)CN1C(=O)c2cccnc2Oc2ccc(C)cc21	none (no result: BRCA1 expr act, ELG1 DNA repair, IL-2 act)
O=C(COc1ccccc1Cc1ccccc1)Nc1cccc(S(=O)(=O)N2CCOCC2)c1	ELG1 DNA repair inconclusive
Cc1cc(O)c(Sc2ncn[nH]2)cc1NS(=O)(=O)c1ccc(Cl)cc1	none
Cc1nc(-c2cccc(NC(=O)c3cccc(S(=O)(=O)N4CCCC4)c3)c2)cs1	ELG1 DNA repair 18µM
CN(C)S(=O)(=O)c1ccc2c(c1)Cc1cc(S(=O)(=O)N(C)C)ccc1-2	ELG1 DNA repair 2.3µM
CCCCNC(=O)N(C)c1nc2ccccc2s1	BRCA1 expr act 4.5µM, ELG1 DNA repair inconclusive
O=S(=O)(Nc1nc2ccccc2nc1Nc1ccccc1Br)c1ccccc1	none (no result: ELG1 DNA repair, IL-2 act)
O=C(CSCc1ccccc1Br)N/N=C/c1ccc(OCC(=O)N2CCCCC2)cc1	ELG1 DNA repair 26µM
O=C(Nc1ccc2oc(-c3ccccc3)nc2c1)c1cccnc1	BRCA1 expr act 2.8µM, ELG1 DNA repair inconclusive
CCOc1ccc(CCNC(=O)c2cc([N+](=O)[O-])ccc2N2CCOCC2)cc1OCC	none
CCCCOc1ccc(C(=O)NC)cc1	ELG1 DNA repair inconclusive
CC1CCN(C(=O)CSCc2ccc(Cl)cc2)CC1	BRCA1 expr act 2.8µM, ELG1 DNA repair inconclusive
O=C(COC(=O)c1cc([N+](=O)[O-])ccc1N1CCOCC1)Nc1cccc(F)c1	ELG1 DNA repair 20.6µM
CS(=O)(=O)n1nc(OC(=O)c2cccc3ccccc23)cc1N	Nrf2 ARE act 14µM
Cc1ccc(CC2S/C(=N/N=C/c3ccco3)NC2=O)cc1 (configuration not stated)	Nrf2 ARE act 4.47µM
CC(=O)Nc1ccc(-c2csc(Nc3ncccn3)n2)cc1	BRCA1 expr act 3.5µM, ELG1 DNA repair inconclusive
COc1ccc(NC(=O)N2CCN(c3nc(-c4cccc(OC)c4)cs3)CC2)cc1	ELG1 DNA repair 18µM
Cc1nc2ccccc2c2oc(C(=O)N3CCc4ccccc4C3)cc12	ELG1 DNA repair 26µM
COC(=O)C1=C(C)N(Cc2ccccc2)C(=NCc2cccc(C(F)(F)F)c2)N[C@H]1c1cccc(F)c1	ELG1 DNA repair inconclusive
CC(=O)Nc1ccc(NC(=O)COc2ccc(-c3ccc(C#N)cc3)cc2)cc1	none
O=C(NCCC(=O)N1CCCCC1)c1ccc(Br)cc1	BRCA1 expr act 10µM, ELG1 DNA repair inconclusive
Cc1nc(NC(=O)c2ccccc2)sc1-c1csc(NCc2ccco2)n1	ELG1 DNA repair 15µM
O=C1Cc2ccccc2C1=C1C=c2ccccc2=C1	none (no result: Nrf2 ARE act, ELG1 DNA repair, IL-2 act)
COc1ccc(Br)cc1/C=C/C(=O)c1ccc(NC(C)=O)cc1	Nrf2 ARE act inconclusive, ELG1 DNA repair 15µM
CSc1ccccc1NC(=O)c1cc(-c2ccco2)on1	Nrf2 ARE act inconclusive, ELG1 DNA repair inconclusive
CCOc1cc(/C=C2/SC(=Nc3ccccc3)N(Cc3cccnc3)C2=O)ccc1OCC#N	ELG1 DNA repair 18µM
COc1ccc2[nH]cc(CCNC(=O)Nc3cc(C)cc(C)c3)c2c1	none (no result: BRCA1 expr act, ELG1 DNA repair, IL-2 act)
Cc1ccc(NC(=O)Cn2cc(S(=O)(=O)N3CCC(C)CC3)c3ccccc3c2=O)c(Br)c1	none (no result: ELG1 DNA repair, IL-2 act)
Fc1ccc(-c2nc(-c3c[nH]c4ccccc34)cs2)cc1	none (no result: Nrf2 ARE act, ELG1 DNA repair, IL-2 act)
COC(=O)c1cc(NC(=O)Cc2coc3cc(OC)ccc23)cc(C(=O)OC)c1	ELG1 DNA repair 16µM
O=C(CCc1nc2ccccc2c(=O)[nH]1)Nc1nc(-c2cccs2)cs1	Nrf2 ARE act 10µM
O=C(O)/C=C/c1ccc2ccccc2c1	none (no result: Nrf2 ARE act, ELG1 DNA repair, IL-2 act)
COc1cccc(-c2nc(CS(=O)(=O)CC(=O)NCCC(C)C)c(C)o2)c1	ELG1 DNA repair inconclusive
FC(F)(F)c1cccc(Cn2c3[n+](c4ccc(C(F)(F)F)cc42)CCCCC3)c1	ELG1 DNA repair inconclusive

Compound activity: PubChem BioAssay, National Center for Advancing Translational Sciences (NCATS)
